Assay results as given in PubChem BioAssay AID1159580 (chemical genetic matrix, 2015).
Among all 5,500 compounds or so, about 2,000 (36%) were called active. Inconclusive results (about 18%) are left out. Rule as the data show it: active = normalized growth mostly below about 0.91 (no sharp cut-off); inconclusive = no clear call, values can overlap the other calls; inactive = mostly above about 0.92. The list shows a part of the results.

Assay: chemical genetic growth profiling, strain panel (AID 1159580);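 also: tested at 20 µM; growth read once vehicle control cultures reached saturation at 30 °C; 1 = growth at the plate median or of vehicle wells; lower values mean less growth of the strain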
Settings: growth OD
[1] = S. cerevisiae deletion strains, locus YDL101C, strain DUN1, hits give low values
[2] = S. cerevisiae deletion strains, locus YHR030C, strain SLT2, hits give low values

Measured: normalized growth

NC(=S)N/N=C\c1cc(F)cc(F)c1
inactive: S. cerevisiae deletion strains, locus YAL013W, strain DEP1, hits give low values 0.97 | S. cerevisiae deletion strains, locus YBR229C, strain ROT2, hits give low values 1.01 | [1] 1.04 | S. cerevisiae deletion strains, locus YDR150W, strain NUM1, hits give low values 0.96 | S. cerevisiae deletion strains, locus YEL061C, strain CIN8, hits give low values 0.94 | S. cerevisiae deletion strains, locus YGR078C, strain PAC10, hits give low values 0.998 | S. cerevisiae deletion strains, locus YGR229C, strain SMI1, hits give low values 0.944 | [2] 0.778 | S. cerevisiae deletion strains, locus YHR087W, strain rtc3, hits give low values 1.08 | S. cerevisiae deletion strains, locus YJL187C, strain SWE1, hits give low values 0.971 | S. cerevisiae deletion strains, locus YJR043C, strain POL32, hits give low values 0.98 | S. cerevisiae deletion strains, locus YJR075W, strain HOC1, hits give low values 1.02 | S. cerevisiae deletion strains, locus YLR039C, strain RIC1, hits give low values 1.05 | S. cerevisiae deletion strains, locus YLR058C, strain SHM2 (second series), hits give low values 0.994 | S. cerevisiae deletion strains, locus YLR262C, strain YPT6, hits give low values 1.04 | S. cerevisiae deletion strains, locus YML094W, strain GIM5, hits give low values 0.923 | S. cerevisiae deletion strains, locus YMR219W, strain ESC1, hits give low values 0.999 | S. cerevisiae deletion strains, locus YMR263W, strain SAP30, hits give low values 0.92 | S. cerevisiae deletion strains, locus YNL153C, strain GIM3, hits give low values 0.976 | S. cerevisiae deletion strains, locus YNL322C, strain KRE1, hits give low values 1.05 | S. cerevisiae deletion strains, locus YNR030W, strain Alg12, hits give low values 0.922 | S. cerevisiae deletion strains, locus YPL055C, strain LGE1, hits give low values 0.963 | S. cerevisiae deletion strains, locus YPL241C, strain CIN2, hits give low values 0.933 | S. cerevisiae deletion strains, locus YPR135W, strain CTF4, hits give low values 0.78 | S. cerevisiae strains, strain wild type, hits give low values 0.923
active: S. cerevisiae deletion strains, locus YLR085C, strain ARP6, hits give low values 0.34 | S. cerevisiae deletion strains, locus YMR307W, strain GAS1, hits give low values 0.574 | S. cerevisiae deletion strains, locus YNL298W, strain CLA4 (second series), hits give low values 0.761

S=C(N/N=C\c1ccc(Cl)cc1)N/N=C\c1ccc(Cl)cc1
active: S. cerevisiae deletion strains, locus YER123W, strain YCK3, hits give low values 0.477 | S. cerevisiae deletion strains, locus YGR092W, strain DBF2, hits give low values 0.284 | [2] 0.64 | S. cerevisiae deletion strains, locus YJL157C, strain FAR1, hits give low values 0.582 | S. cerevisiae deletion strains, locus YJR066W, strain TOR1 (second series), hits give low values 0.448 | S. cerevisiae deletion strains, locus YKL067W, strain YNK1, hits give low values 0.645 | S. cerevisiae deletion strains, locus YKL101W, strain HSL1, hits give low values 0.714 | S. cerevisiae deletion strains, locus YLR113W, strain HOG1, hits give low values 0.66 | S. cerevisiae deletion strains, locus YLR133W, strain CKI1, hits give low values 0.693 | S. cerevisiae deletion strains, locus YML070W, strain DAK1, hits give low values 0.663 | S. cerevisiae deletion strains, locus YNL020C, strain ARK1, hits give low values 0.576 | S. cerevisiae deletion strains, locus YNL307C, strain MCK1 (second series), hits give low values 0.469 | S. cerevisiae deletion strains, locus YOR061W, strain CKA2, hits give low values 0.618 | S. cerevisiae deletion strains, locus YPL153C, strain RAD53, hits give low values 0.654 | S. cerevisiae deletion strains, locus YPL256C, strain CLN2, hits give low values 0.686
inactive: S. cerevisiae deletion strains, locus YAR019C, strain CDC15, hits give low values 0.957 | S. cerevisiae deletion strains, locus YBL105C, strain PKC1, hits give low values 0.962 | S. cerevisiae deletion strains, locus YBR135W, strain CKS1, hits give low values 0.962 | S. cerevisiae deletion strains, locus YBR136W, strain MEC1, hits give low values 0.973 | S. cerevisiae deletion strains, locus YBR160W, strain CDC28, hits give low values 0.969 | S. cerevisiae deletion strains, locus YDL017W, strain CDC7, hits give low values 0.961 | S. cerevisiae deletion strains, locus YDL028C, strain MPS1, hits give low values 0.959 | [1] 0.992 | S. cerevisiae deletion strains, locus YDL108W, strain KIN28, hits give low values 0.967 | S. cerevisiae deletion strains, locus YDL132W, strain cdc53, hits give low values 0.957 | S. cerevisiae deletion strains, locus YDL214C, strain PRR2, hits give low values 0.77 | S. cerevisiae deletion strains, locus YDR052C, strain DBF4, hits give low values 0.967 | S. cerevisiae deletion strains, locus YDR054C, strain cdc34, hits give low values 0.944 | S. cerevisiae deletion strains, locus YDR226W, strain ADK1, hits give low values 0.972 | S. cerevisiae deletion strains, locus YDR477W, strain SNF1, hits give low values 0.81 | S. cerevisiae deletion strains, locus YER133W, strain GLC7, hits give low values 0.748 | S. cerevisiae deletion strains, locus YFL009W, strain cdc4, hits give low values 0.952 | S. cerevisiae deletion strains, locus YFL029C, strain CAK1, hits give low values 0.955 | S. cerevisiae deletion strains, locus YFR003C, strain YPI1, hits give low values 0.965 | S. cerevisiae deletion strains, locus YFR019W, strain FAB1, hits give low values 0.832 | S. cerevisiae deletion strains, locus YFR028C, strain CDC14, hits give low values 0.963 | S. cerevisiae deletion strains, locus YGR040W, strain KSS1, hits give low values 0.849 | S. cerevisiae deletion strains, locus YGR052W, strain FMP48, hits give low values 0.779 | S. cerevisiae deletion strains, locus YHR079C, strain IRE1, hits give low values 0.588 | S. cerevisiae deletion strains, locus YHR082C, strain KSP1, hits give low values 0.817 | S. cerevisiae deletion strains, locus YHR205W, strain SCH9, hits give low values 0.793 | S. cerevisiae deletion strains, locus YIL147C, strain SLN1, hits give low values 0.966 | S. cerevisiae deletion strains, locus YJL095W, strain BCK1, hits give low values 0.653 | S. cerevisiae deletion strains, locus YJL128C, strain PBS2, hits give low values 0.991 | S. cerevisiae deletion strains, locus YJR016C, strain ILV3, hits give low values 0.955 | S. cerevisiae deletion strains, locus YJR066W, strain TOR1, hits give low values 0.596 | S. cerevisiae deletion strains, locus YKL048C, strain ELM1, hits give low values 0.833 | S. cerevisiae deletion strains, locus YKL193C, strain SDS22, hits give low values 0.961 | S. cerevisiae deletion strains, locus YKL203C, strain TOR2, hits give low values 0.783 | S. cerevisiae deletion strains, locus YLR403W, strain SFP1, hits give low values 0.738 | S. cerevisiae deletion strains, locus YMR001C, strain CDC5, hits give low values 0.965 | S. cerevisiae deletion strains, locus YMR205C, strain PFK2 (second series), hits give low values 0.746 | S. cerevisiae deletion strains, locus YMR277W, strain FCP1, hits give low values 0.953 | S. cerevisiae deletion strains, locus YNL006W, strain LST8, hits give low values 0.96 | S. cerevisiae deletion strains, locus YNL161W, strain CBK1, hits give low values 0.963 | S. cerevisiae deletion strains, locus YNL183C, strain NPR1, hits give low values 0.81 | S. cerevisiae deletion strains, locus YNL207W, strain RIO2, hits give low values 0.955 | S. cerevisiae deletion strains, locus YNL222W, strain SSU72, hits give low values 0.961 | S. cerevisiae deletion strains, locus YOL078W, strain AVO1, hits give low values 0.96 | S. cerevisiae deletion strains, locus YOL136C, strain PFK27, hits give low values 0.75 | S. cerevisiae deletion strains, locus YOR119C, strain RIO1, hits give low values 0.866 | S. cerevisiae deletion strains, locus YOR231W, strain MKK1, hits give low values 0.697 | S. cerevisiae deletion strains, locus YOR329C, strain SCD5, hits give low values 0.957 | S. cerevisiae deletion strains, locus YPL031C, strain PHO85, hits give low values 0.688 | S. cerevisiae deletion strains, locus YPL204W, strain HRR25, hits give low values 0.682 | S. cerevisiae deletion strains, locus YPL209C, strain IPL1, hits give low values 0.967 | S. cerevisiae deletion strains, locus YPR025C, strain CCL1, hits give low values 0.966 | S. cerevisiae deletion strains, locus YPR106W, strain ISR1, hits give low values 0.972 | S. cerevisiae deletion strains, locus YPR111W, strain DBF20, hits give low values 0.975 | S. cerevisiae deletion strains, strain NNK1, hits give low values 0.984 | S. cerevisiae deletion strains, strain TSCII, hits give low values 0.955
